Where “and” joins values, the source holds several entries; their conditions need not be identical. Equal entries are not always repeated. The whole screen tested about 150,000 compounds, of which about 6,500 (4.3%) were called active. Roughly 12% stayed inconclusive and do not appear here. This is one part of a sample in which actives are shown more often than they occur. Calls follow the shape of the dose curve; as a rule, active = well fitted inhibition curve with a large enough effect (not every such curve was filed as active); inconclusive = small, poorly fitted or top-dose-only effect, or another doubt; inactive = no such curve, though single readings can be large or run the other way.
These compounds were tested against 15-hydroxyprostaglandin dehydrogenase [NAD(+)] (Homo sapiens) (UniProt P15428) (assay: qHTS Assay for Inhibitors of HPGD (15-Hydroxyprostaglandin Dehydrogenase)). Conditions: purified HPGD, NADH fluorescence kinetic, PGE2 substrate; activity change, negative = inhibition: hits give low values.
Text: Human 15-Hydroxyprostaglandin dehydrogenase (HPGD) catalyzes the inactivation of prostaglandin E2, and plays a major role in cancer biology by antagonizing the oncogenic potential of cyclooxygenase type 2 (COX2). Assays are available, based on absorbance/fluorescence increase of NADH with the substrate 15-OH prostaglandin E2. References 1. Myung SJ, Rerko RM, Yan M, Platzer P, Guda K, Dotson A, Lawrence E, Dannenberg AJ, Lovgren AK, Luo G, Pretlow TP, Newman RA, Willis J, Dawson D, Markowitz SD. 15-Hydroxyprostaglandin dehydrogenase is an in vivo suppressor of colon tumorigenesis. […] 2. Yan M, Rerko RM, Platzer P, Dawson D, Willis J, Tong M, Lawrence E, Lutterbaugh J, Lu S, Willson JK, Luo G, Hensold J, Tai HH, Wilson K, Markowitz SD. 15-Hydroxyprostaglandin dehydrogenase, a COX-2 oncogene antagonist, is a TGF-beta-induced suppressor of human gastrointestinal cancers. Proc Natl Acad Sci U S A. 2004 Dec 14;101(50):17468-73. 3. Yang L, Amann JM, Kikuchi T, Porta R, Guix M, Gonzalez A, Park KH, Billheimer D, Arteaga CL, Tai HH, Dubois R, Carbone DP, Johnson DH. Inhibition of Epidermal Growth Factor Receptor Signaling Elevates 15-Hydroxyprostaglandin Dehydrogenase in Non-Small-Cell Lung Cancer. Cancer Res. 2007 Jun 15;67(12):5587-5593. Inhibition of HPGD activity was screened by utilizing prostaglandin as an electron donor and NAD+ as an electron acceptor/cofactor. An increase in the fluorescence intensity due to conversion of NAD+ to NADH was used to measure the enzyme activity. NIH Chemical Genomics Center [NCGC] Structural Genomics Consortium [SGC]
Buffer: 50 mM Tris-HCl, 0.01% Tween 20, pH 8. Enzyme Buffer: 50 mM Tris-HCl, 0.5 mM NAD+ and 0.01% Tween 20, pH 8. Reagents/Controls: Buffer in columns 3 and 4 as negative control (no enzyme). Substrate/cofactor solution: 1 mM NAD+ and 30 uM prostaglandin (Sigma, prostaglandin E2, # P5640) final concentrations dispensed throughout the plate. Enzyme: 20 nM HPGD final concentration in columns 1, 2, 5-48. Column 1 and 2 is neutral (100% activity). A titration of control inhibitor GW5074 (G6416 Sigma-Aldrich, St. Louis, MO) top concentration 10 mM in DMSO, then 1:2 dilution for a total of 16 concentrations in duplicate) was pin-transferred into column 2. Assay Steps: Three uL of enzyme were dispensed to 1536-well Greiner black solid bottom plates. Compounds and control inhibitor (23 nL) were transferred via Kalypsys PinTool. The plates were incubated for 15 min at room temperature, and then 1 uL of substrate/cofactor solution was added to start the reaction. The plates were immediately transferred to and read 5 times every 30 seconds on ViewLux High-throughput CCD imager (Perkin-Elmer) using 360 nm excitation and 450 nm emission fluorescence protocol. The fluorescence intensity difference between the last and the first time points was used to compute reaction progress.
% is scaled to controls: 0 for no effect and ±100 for the full control effect; potency is read from the fitted curve at half-maximal effect.

Chain of 15-hydroxyprostaglandin dehydrogenase [NAD(+)] (Homo sapiens) (P15428 whole entry, looked up): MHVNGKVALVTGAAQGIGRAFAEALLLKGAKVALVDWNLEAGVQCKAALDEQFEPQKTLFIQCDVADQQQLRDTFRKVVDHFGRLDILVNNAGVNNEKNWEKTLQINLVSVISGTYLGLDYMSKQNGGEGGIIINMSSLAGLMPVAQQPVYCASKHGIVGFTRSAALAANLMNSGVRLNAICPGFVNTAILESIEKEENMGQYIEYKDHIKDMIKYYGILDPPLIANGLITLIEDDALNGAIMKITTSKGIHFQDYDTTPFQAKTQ

Activity change, negative = inhibition, inactive:
Cc1ccc(C(=O)NC(C)c2ccccc2)cc1Br (centres undefined) -29.6%
Nc1ccc(-c2sc(N)nc2-c2ccccc2)cc1 -11%
Cc1ccc(-c2cn3cc([N+](=O)[O-])ccc3n2)cc1 -11.8%
O=C(COC(=O)Cc1ccc(Br)cc1)Nc1c(F)c(F)c(F)c(F)c1F -9.95%
CCCCNS(=O)(=O)c1ccc2nc(SCC(=O)Nc3cc(C)cc(C)c3)[nH]c2c1 -21.1%
O=C1C=C(c2ccccc2)CCC1 -3.18%
Cc1ccc(Nc2nnc(SCC(=O)c3cc4ccccc4o3)s2)cc1C -14.9%
CN(C)/N=C/c1cc(Cl)cc([N+](=O)[O-])c1O -18.9%
Cc1ccc(CNC(=O)c2ccccc2CCc2ccccc2)cc1 -19.3%
C/C(=C/C(=O)N1CCN(C)CC1)C(=O)O 4.4%
O=C(NCC1CCCO1)c1ccc2ccccc2n1 (centres undefined) -27.3%
COc1cc(C(=S)N2CCOCC2)cc(OC)c1OC(=O)c1cc([N+](=O)[O-])cc([N+](=O)[O-])c1 -12%
COC(=O)c1cc(C(=O)N(Cc2ccccc2)c2ccccn2)cc([N+](=O)[O-])c1 -15.3%
COc1cc(/C=C/C(=O)N2c3ccccc3Sc3ccc(C(F)(F)F)cc32)cc(OC)c1OC -14.1%
COC(=O)C(C(=O)OC)[C@@H](NC=O)c1ccccc1 -1.83%
C[C@H]1Cc2c(COc3ccccc3)nc3c(c2CO1)CN(C(=O)NCc1ccco1)CC3 -1.13%
COc1ccc(N2C(=O)CNC2=S)cc1 -14.3%
COc1ccc(OC)c(-c2c(=O)n(OCc3ccccc3Br)c3ccccc3[n+]2[O-])c1 -7.2%
CN(C)C(CNC(=O)c1ccc(S(=O)(=O)NCc2ccco2)cc1)c1ccccc1 (centres undefined) -10.1%
O=C(Cc1ccccc1)NNS(=O)(=O)c1ccc([N+](=O)[O-])cc1 -13.6%
CCOC(=O)c1ccc(N2C(=O)CC(Sc3nc(O)c(CC)c(=O)[nH]3)C2=O)cc1 (centres undefined) -10.7%
CCCCc1cc2c(s1)CCCC/C2=N/O -24.8%
O=C(Nc1ccc(CSc2ccccc2)cc1)c1ccc(CN2CCOCC2)cc1 -8.57%
Cc1nc2ccccc2n1CC(=O)N/N=C/c1cccs1 -4.95%
COc1ccc(C2NC(=S)NC3=C2CCc2ccccc23)cc1OC (centres undefined) -17.9%
CCCCC(CC(C)O)c1n[nH]c(=S)n1-c1ccccc1 (centres undefined) -3.38%
CC(=O)NC1=NN(C(C)=O)C(C)(c2ccc(C)cc2)S1 (centres undefined) -5.01%
C=CCNC(=S)NNC(=O)c1ccc(Br)o1 -14.9%
COc1ccccc1N1CCN(C(=O)c2ccc(S(=O)(=O)N3CCCCC3)cc2)CC1 -4.4%
CC(C)Nc1nnc(SCC(=O)c2c[nH]c3ccccc23)s1 -16.2%
N#Cc1cccc(CS(=O)(=O)c2nnnn2-c2cc(C(F)(F)F)cc(C(F)(F)F)c2)c1 -8.91%
Cc1ccc(CN2C(=O)N/C(=C/c3cc(C)n(-c4ccccn4)c3C)C2=O)cc1 -12.6%
COc1ccc(CNC(=O)C2CCC(CNc3c(N4CCOCC4)c(=O)c3=O)CC2)cc1 (centres undefined) -17.3%
CCC(C)NC(=O)c1ccccc1NC(=O)c1ccccc1N(C)S(C)(=O)=O (centres undefined) 1.34%
C[N+]1(CC(O)COc2ccccc2)CCN(C(=O)c2ccc([N+](=O)[O-])cc2)CC1 (centres undefined) -8.27%
COc1ccc(OCC(=O)Nc2cc(C)c(Cl)cc2OC)c([N+](=O)[O-])c1 -1.27%
O=C(CSc1ccc2nnc(-c3ccccc3)n2n1)N1CCCc2ccccc21 -22.3%
C=CCNC(=O)/C(=C\c1cccc([N+](=O)[O-])c1)NC(=O)c1ccccc1 -14.6%
O=C(CNS(=O)(=O)c1ccccc1)NCC(=O)OCc1ccccc1F 0.393%
COc1cccc2c(O)cc(=O)n(C)c12 -2.82%
CCCc1cc(=O)n2[nH]c(SCc3ccccc3)nc2n1 -15.8%
CCCc1nc(SCC(=O)Nc2ccc(S(=O)(=O)N(C)C)cc2)c2ccccc2n1 -22.1%
CC1CCCC(NC(=O)CSc2nccn2C)C1C (centres undefined) -27.8%
Cc1cc(Cl)ccc1NC(=S)N1CCC(C(N)=O)(N2CCCCC2)CC1 -9.28%
O=[N+]([O-])c1cccc(S(=O)(=O)N2CCCCCC2)c1 -12%
CCOC(=O)CNC(=O)/C=C/c1c(Cl)cccc1Cl -4.86%
CC(C)(C)C1CCC(=NNC(=O)c2ccc(Br)o2)CC1 (centres undefined) -11.4%
O=C1C2C3C=CC(C4CC34)C2C(=O)N1c1nccs1 (centres undefined) -6.02%
O=C(CN1C(=O)/C(=C\c2ccc(C(F)(F)F)cc2)Sc2ccccc21)NCc1ccco1 33.1%
Cn1c(=NC(=O)c2cnccn2)sc2ccccc21 -8.2%
COc1ccc(/C=N/OCC(=O)N(Cc2ccccc2)c2ccccc2C(=O)O)cc1 -8.65%
O=C(/C=C/c1ccc(F)cc1)Nc1cccc(S(=O)(=O)Nc2cccc(C(F)(F)F)c2)c1 -7.72%
COc1ccc(C(=O)CSc2n[nH]c(N)n2)cc1 -10.7%
COc1ccccc1N1CCN(C(=O)c2cc(-c3ccc(Cl)c(Cl)c3)on2)CC1 -13.7%
O=C(Nc1ccc(Cl)cc1)c1ccsn1 -18.4%
CCOc1ccc(NC(=O)COc2ccc(C(=O)NC3CCCc4ccccc43)cc2OC)cc1 (centres undefined) -12.8%
Cc1ccn(-c2cccc(-n3ccc(C)n3)n2)n1 -19.2%
C/C(=N/NS(=O)(=O)c1ccccc1)c1ccc(NC(=O)C(F)(F)F)cc1 -4.99%
O=C(NCCc1ccccc1)c1ccc(NC2=NC3CS(=O)(=O)CC3S2)cc1 (centres undefined) -15.7%
CCCCC(=O)Nc1ccc(C(=O)Nc2cc(C(F)(F)F)ccc2Cl)cc1 -6.97%
COc1cccc(CNCCc2c[nH]c3ccccc23)c1OCc1ccccc1F -4.46%
COCC(C)n1c(C)cc(C(=O)CSc2cc(C)c3ccccc3n2)c1C (centres undefined) -10.7%
CC(C)CNC(=O)CC(NCC(C)C)C(=O)O (centres undefined) -6.89%
COC(=O)c1ccccc1NS(=O)(=O)c1ccc2[nH]c(=O)[nH]c2c1 -11.9%
CN(c1ccc(C(=O)NCc2ccccn2)cc1)S(C)(=O)=O -25.1%
CCCCNC(=O)CSc1nnc(-c2ccco2)n1C -11.5%
CC(C)(C)C1CCC(=NNC(=O)c2cc(-c3ccccc3)n[nH]2)CC1 (centres undefined) -7.88%
Cc1cc(NC(=O)COC(=O)COc2ccc(Cl)cc2C)c([N+](=O)[O-])cc1C -9.4%
COc1ccccc1NC(=O)CSc1nc2sc(C)c(C)c2c(=O)n1Cc1ccco1 -18.7%
COc1ccc(C/C(C)=N/NC(=O)c2ccncc2)cc1 -13.4%
COC(=O)/C(C#N)=C/c1occc1C -10.9%
CCOc1ccc(/C=N/NC(=O)C(C)Sc2ccccn2)cc1OCC (centres undefined) -18.1%
CCCCNC(=O)C1CCC(CNS(=O)(=O)c2ccc(NC(C)=O)cc2)CC1 (centres undefined) -26.6%
COC(=O)C(C(=O)OC)C1c2ccccc2C=C(C2CC2)N1C(=O)OC (centres undefined) -11% and -4.45%

Potency, active:
O=C(/C=C/c1ccc(Cl)cc1Cl)NCc1ccco1 15.8 µM
O=C1C=C(c2ccc(Cl)cc2)C(=O)N1Nc1ccccc1 22.4 µM
CC(C)c1ccc(Nc2ncccc2C#N)cc1 25.1 µM
COc1cc(/C=N/n2c(C)n[nH]c2=S)ccc1OCc1ccccc1 5.62 µM
Cc1cccc(N2C(=O)SC(SC(=Nc3ccccc3)Nc3ccccc3)C2=O)c1 (centres undefined) 14.1 µM
S=c1[nH]nc2c3c4c(sc3ncn12)CCCC4 20 µM
Cc1ccc(NC(=O)CSCC(=O)NC2CCCCC2)cc1 15.8 µM
O=C(c1ccc(CSc2ccccc2)cc1)N1CCCCCC1 0.316 µM
Cc1ccc(/C=C(\C#N)C(=O)Nc2cccc3ncccc23)o1 39.8 µM
O=C1CC(Sc2ncn[nH]2)C(=O)N1c1ccccc1 (centres undefined) 12.6 µM
CCOc1cc(C(=S)N2CCOCC2)ccc1O 12.6 µM
CC1CCCCN1CC(=O)NCc1ccc2c(c1)OCO2 (centres undefined) 8.91 µM
COC(=O)C1=C(C)NC2=C(C(=O)c3ccccc32)C1c1ccc(-c2ccc(C(=O)O)cc2)o1 (centres undefined) 17.8 µM
O=C(Nc1ccccc1)c1nnsc1S(=O)(=O)c1ccc(Cl)cc1 11.2 µM
COc1ccc(C(CCN(Cc2ccc(OC)c(OC)c2)C(=O)CCl)c2ccccc2)cc1 (centres undefined) 10 µM
Cc1nn(Cc2ccccc2)c(Cl)c1C(=O)OC1CCOC1=O (centres undefined) 15.8 µM
CCOC(=O)C1Sc2[nH]c(=O)sc2C(c2ccc(Cl)cc2)C1C(=O)OCC (centres undefined) 3.98 µM
Cc1ccc(C(=O)N/N=C/c2sc(=O)n(Cc3cccc(C(=O)O)c3)c2Cl)cc1 28.2 µM
O=C1CCCC(O)=C1N=Nc1ccc2ncsc2c1 31.6 µM
O=C(NC1CCCCC1)c1ccc(CNc2c(N3CCOCC3)c(=O)c2=O)cc1 14.1 µM
